Shown are actives, neighbours in structure and some others; about 4.1% of the full set was active somewhere.
DAX1 inh-1: inhibits human nuclear receptor DAX1. HEK293 Gal4-DAX1 luciferase reporter, luminescence. inhibition, % at 6.75 µM. 0.99% of 340,000 active. AID 504766;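 active = inhibition above the mean over all tested compounds plus 3 SD, cut at about 4.2% in these data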;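 also: 0% = DAX1-transfected cells with DMSO and 100% = empty-vector control cells with DMSO; inhibition shows as a rise in luminescence from relieved DAX1 repression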
Target sequence (P51843 207-470 limits assumed): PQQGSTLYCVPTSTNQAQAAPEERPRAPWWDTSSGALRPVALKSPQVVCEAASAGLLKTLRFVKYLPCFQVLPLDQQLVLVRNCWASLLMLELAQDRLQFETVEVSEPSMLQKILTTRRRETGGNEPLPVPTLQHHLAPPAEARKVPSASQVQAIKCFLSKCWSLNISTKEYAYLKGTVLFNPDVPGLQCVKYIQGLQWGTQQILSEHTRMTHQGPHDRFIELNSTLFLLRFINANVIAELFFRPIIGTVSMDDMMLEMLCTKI
hcDAF12 agonist: activates DAF-12 receptor from parasite H. contortus; 1.4% of 370,000 active; activation, % at 6.8 µM; HEK293 hcDAF-12 lit1-tk-luc reporter, luminescence; 0% DMSO, 100% Δ7-dafachronic acid;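 active = activation above the mean of all tested compounds plus 3 SD, cut at about 5.5% in these data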;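 also: 100% = response to 3 µM Δ7-dafachronic acid high control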
DAX1 inh-2: DAX1 (NR0B1) inhibition, primary screen | AID 652010 | 1.1% of 370,000 active | inhibition, % at 6.8 µM | HEK293T StAR-luciferase reporter, SF-1/DAX-1 repression relief;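 active = inhibition above the mean over all tested compounds plus 3 SD, cut at about 3.6% in these data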;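 also: 0% = DAX-1 cells with DMSO and 100% = cells lacking DAX-1 with DMSO; higher inhibition means more luminescence from relief of DAX-1 repression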
hgDAF-12 ag: agonists of H. glycines DAF-12 nuclear receptor; HEK293 GAL4-hgDAF12 UAS-luciferase reporter, agonist luminescence; normalized to butyrate control; activation, % at 6.8 µM; 1.8% of 370,000 active; AID 687014;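 active = activation above a cutoff set at the mean of all screened compounds plus 3 SD, cut at about 10% in these data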;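 also: 0% = DMSO wells and 100% = sodium butyrate wells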
PolyA inh: blocks polyadenylation in yeast reporter cells; activity score, % at 12 µM; AID 1875; 0.02% of 300,000 active; S. cerevisiae SKY197-pL101 polyadenylation reporter, beta-gal luminescence; efflux-impaired pdr1/pdr3 knockout yeast; score 100 = 6 SD above DMSO;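 active = lowest replicate activity score at least 50, where 100 means six control SD above control mean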;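 also: yeast exposed to compound for 9 h at 30 °C; higher score means more reporter readthrough which indicates perturbed polyadenylation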
ssDAF12 agonist: S. stercoralis DAF-12 activation, primary screen; activation, % at 6.8 µM; 1% of 370,000 active; HEK293 ssDAF-12/GRIP1 lit1-tk-luc reporter, luminescence; % of 3 µM dafachronic acid response;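 active = activation above the mean over all tested compounds plus 3 SD, cut at about 0.9% in these data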;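 also: 0% = DMSO-only wells and 100% = 3 µM delta7-dafachronic acid wells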
Active calls of the source: *; . = not tested or not shown.

SMILES	DAX1 inh-1	hcDAF12 agonist	DAX1 inh-2	hgDAF-12 ag	PolyA inh	ssDAF12 agonist
Cc1ccc(CN(C)C(=O)C2CCN(C(=O)Nc3ccccc3)CC2)o1	0	1	2	-2	.	0
COc1cc2c(cc1NC(=O)CSc1nnc(-c3ccccc3C)n1Cc1ccco1)oc1ccccc12	.	0	-2	3	.	-1
CCC(=O)Nc1cccc(-c2cn3cccc(C)c3n2)c1	.	1	0	-1	26	-1
O=S1(=O)c2ccc(N3CCN(Cc4ccccc4F)CC3)cc2Oc2ccccc2CN1Cc1cn(Cc2cccc(C(F)(F)F)c2)nn1	.	-2	-2	0	.	-1
O=C(NC1CC1)c1sc2cc(Cl)ccc2c1Cl	1	1	4.3*	6	-20	0
CN(C)N=Nc1ccc(S(N)(=O)=O)cc1	0	0	0	-2	15	-2
COC(=O)[C@]12C[C@H](CC(=O)NCc3cccc(C(F)(F)F)c3)C(=O)N(Cc3cccc4ccccc34)C1=C[C@H](C1CCCC1)O[C@@H]2C	.	1	-1	2	.	-1
Cc1cc(=O)[nH]c2ccc(S(=O)(=O)Nc3ccccc3)cc12	4.2*	1	0	0	22	0
CC1(c2ccncc2)Nc2ccccc2-c2nc3ccccc3n21 (stereo not given)	1	2	1	12*	-10	-1
O=C(COC(=O)c1cncc(Br)c1)Nc1ccc(N2CCCCC2)cc1	1	4	-1	1	.	1.8*
O=C(Nc1cc(Br)ccc1O)c1cc(-c2ccc3c(c2)OCO3)on1	5.7*	5	0	5	-2	0
Cn1nc(N)c2ncc(-c3ccc(Cl)cc3)nc21	4	1	1	11*	.	-1
CCC(C)c1ccc(NC(=O)NCc2cccnc2)cc1 (stereo not given)	0	0	-1	-2	-14	-1
CCOC(=O)[C@]12CCCCC/C=C\1N(CCc1ccc(Cl)cc1)C(=O)[C@H]2CC(=O)NCCc1ccccc1OC	.	-3	-3	-6	.	-1
CCn1c(=O)c(C(=O)Nc2ccccc2C)c(O)c2ccccc21	1	4	0	3	13	1.4*
O=C(COC(=O)c1ccc(OC(F)F)cc1)NCC1CCCO1 (stereo not given)	1	-1	-2	4	.	-1
CCOc1cc(/C=N/Nc2cccc(C(=O)O)c2)ccc1OC(=O)c1ccccc1	-4	2	3	10	-2	1.1*
Cc1nnc(NC(=O)c2ccc(Br)cc2)s1	1	0	0	1	-11	-1
O=C(N[C@@H](Cc1cccnc1)C(=O)N1CCC[C@H]1C(=O)NC1CCCC1)c1ccccc1	.	0	1	-2	.	0
CCOC(=O)C1CCN(C(=O)/C=C/c2ccccc2)CC1	-1	1	0	12*	2	-1
O=CNc1ccc(S(=O)(=O)NCc2ccccc2)cc1	0	1	-1	0	2	-1
CCOC(=O)N1CCN(C(=O)c2cn(C)c3ccc(S(=O)(=O)N(C)C4CCCCC4)cc3c2=O)CC1	0	0	0	1	-1	-1
CCCN1C(=O)c2n[nH]c(C(C)C)c2C1c1cccc(C(F)(F)F)c1 (stereo not given)	.	2	1	1	.	-1
O=C(CCC1CCN(Cc2ccccc2Cl)CC1)NC1CC1	-1	-1	0	0	-9	-1
O=C(NC1CCCCCCC1)c1ccc(F)cc1	2	4	2	11*	2	0
SMILES	DAX1 inh-1	hcDAF12 agonist	DAX1 inh-2	hgDAF-12 ag	PolyA inh	ssDAF12 agonist
CC(C)(C)NC(=O)c1cc(-c2ccc3c(c2)OCO3)nc2ccccc12	0	5.9*	-1	4	21	0
COc1ccc(C2=NOC(C(=O)NCc3ccco3)C2)cc1 (stereo not given)	-1	2	-2	12*	-14	-1
CSc1sc(C(=O)NN)c2c1C(O)CCC2 (stereo not given)	-3	-2	-1	0	28	-2
COc1ccc(N=Nc2ccc(CO)cc2)cc1	2	7.3*	1	10	10	1.3*
O=C(NCCc1ccccc1)c1ccc(NS(=O)(=O)c2ccc3[nH]c(=O)[nH]c3c2)cc1	2	0	3.8*	6	5	-1
CC1(C)C2CCC(CN)C1C2 (stereo not given)	5.3*	-2	0	4	.	-1
CC(C)=CCN1CCN(Cc2c[nH]c3ccccc23)CC1CCO (stereo not given)	0	3	0	3	-1	0.9*
O=C(C/C=N/OCc1c(Cl)cccc1Cl)c1ccccc1	0	4	1	6	-8	0.9*
Cc1nc2c(-c3ccc(Cl)cc3)cnn2c(N)c1-c1ccc(F)cc1	1	-5	-1	-9	7	-3
O=C(NCC1CCN(C(=O)C(=O)c2cccs2)CC1)c1cccnc1	.	1	0	3	.	-1
CC(=O)c1coc2c1cc(O)c1ccccc12	-1	-2	0	2	-20	-1
O=[N+]([O-])c1cccc(C=NN2CCCCCC2)c1	1	3	2	11*	.	-1
CCOC(=O)c1cnc2c(-c3ccccc3)c(C)nn2c1N	1	-1	0	3	1	-1
Cc1cc(C)cc(NC(=O)CSc2nccn2Cc2ccco2)c1	0	-1	-2	0	-1	-1
Nc1ccc(N=Nc2ccc(O)cc2)c(N)n1	-2	0	-2	1	.	0
CC1(C(=O)NS(=O)(=O)Cc2cccc(Cl)c2)CCN1C(=O)C1CCCCC1 (stereo not given)	.	-1	-1	-1	.	-1
COC(=O)c1ccc(NC(=O)C(OC)c2ccccc2)cc1 (stereo not given)	4	-2	0	-1	-11	-1
N#CCC(=O)Nc1ccc(C(=O)OCC(=O)NC(=O)Nc2ccc3c(c2)OCCO3)cc1	2	4	4.2*	10	.	0
O=C(Oc1c(-c2ccccc2)c(=O)n2c3c(cccc13)CC2)c1cccc([N+](=O)[O-])c1	.	1	0	0	67*	-2
CC(=O)N1N=C(c2ccc(Br)cc2)OC12CCCC2	4.4*	-1	1	0	8	-2
O=C(CSc1nnc(SCc2cccc3ccccc23)s1)Nc1ccccc1-c1ccccc1	.	-3	-2	0	.	-1
O=C(NN=C1CCCC1)c1ccn[nH]1	2	1	2	12*	12	1
O=C(CSc1nc2sc3c(c2c(=O)n1-c1ccc(Cl)cc1)CCCC3)c1ccccc1Cl	.	2	0	-1	.	-1
COc1cccc(/C=C/C(=O)OCC(=O)Nc2ccc3c(c2)OCO3)c1	6.4*	0	0	1	.	-1

Screening data as filed in PubChem.
